This note sets out measurements from PubChem BioAssay (NCI).

SMILES strings stand for the structures. Compounds without any hit were thinned out: in the full panel of roughly 83,000, 20% have a hit.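 Growth was measured after 48 h exposure to one concentration of compound in 96-well plates. Values under 10 count as active.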 Unmarked numbers belong to inactive results. The source made the active and inactive calls.

Some test systems named below: NCI-H23 lung; NCI-H226 lung; NCI-H322M lung; HOP-62 NSCLC; NCI-H460 lung; HOP-92 NSCLC; NCI-H522 lung; A549/ATCC NSCLC; 786-0 renal; DU-145 prostate; K-562 leukemia; MALME-3M melanoma; MDA-MB-231 breast; RXF 393 renal; SF-268 CNS; SF-295 CNS; SF-539 CNS; UACC-257 melanoma; M14 melanoma.
Holding throughout (assay): NCI-60 one-dose screen, 48 h (100 = growth as untreated, 0 = no growth, -100 = all killed)
Holding throughout (conditions): 10 µM unless noted

In the case of `C=C1c2c(C)nn(-c3ccc(NC(C)=O)cc3)c2N(C)C23CC1C1(C)c4c(C)nn(-c5ccc(NC(C)=O)cc5)c4N(C)C(C)(CC12)C3` (configuration not stated), the growth in the assay with NCI-H23 lung is 58.2%; with NCI-H226 lung, 47.2%; with NCI-H322M lung, 61.2%; in the assay on HOP-62 NSCLC it was 55.9%; in the assay on NCI-H460 lung, 8.58% (active); in the assay on HOP-92 NSCLC, 65%. The growth with NCI-H522 lung is 42.9%; with A549/ATCC NSCLC, 26.3%; in the assay on 786-0 renal it was 43.5%; with DU-145 prostate it was 46.8%; in the assay with K-562 leukemia, 14.9%; with MALME-3M melanoma it was 71.1%. Moreover, the growth is 48.4% with MDA-MB-231 breast; 29.9% with RXF 393 renal; 43.8% with SF-268 CNS; 35.6% with SF-295 CNS; 63.1% with SF-539 CNS; 38.4% with UACC-257 melanoma. The growth in the assay with M14 melanoma is 19.6%.
Take `COc1ccc(O)c(-c2cc(-c3ccccc3)c(C#N)c(=O)[nH]2)c1`: the growth with NCI-H23 lung was 84.1%; in the assay on NCI-H226 lung, 88.5%; in the assay with NCI-H322M lung, 96.4%; in the assay on HOP-62 NSCLC, 85.5%; with NCI-H460 lung, 92.5%; in the assay with HOP-92 NSCLC it was 61.5%. The growth in the assay on NCI-H522 lung is 65.6%; in the assay with A549/ATCC NSCLC it was 84.1%; in the assay on 786-0 renal, 85.4%; in the assay with DU-145 prostate, 102%; in the assay with K-562 leukemia it was 68.9%; in the assay with MALME-3M melanoma, 112%. Besides, the growth is 89.9% in the assay with MDA-MB-231 breast; 104% in the assay with RXF 393 renal; 103% in the assay with SF-268 CNS; 95.2% in the assay with SF-295 CNS; 98.1% in the assay with SF-539 CNS; 85% with UACC-257 melanoma. For the same compound, the growth in the assay with M14 melanoma was 94.9%.
Regarding `COc1ccccc1C(=O)NC(=S)Nc1ccc(-c2nc3ccccc3[nH]2)cc1`, the growth was 58.4% in the assay on NCI-H23 lung; 46.3% in the assay with NCI-H226 lung; 80.7% in the assay with NCI-H322M lung; 46.2% in the assay on HOP-62 NSCLC; 4.59% (active) with NCI-H460 lung; 101% in the assay on HOP-92 NSCLC. Moreover, the growth with NCI-H522 lung was 91.4%; in the assay on A549/ATCC NSCLC, 58.7%; in the assay on 786-0 renal, 41.5%; with DU-145 prostate, 42.9%; with K-562 leukemia, 48%; in the assay with MALME-3M melanoma, 27.5%. The growth in the assay with MDA-MB-231 breast was -10.1% (active); with RXF 393 renal, 49.1%; in the assay with SF-268 CNS it was 49.2%; with SF-295 CNS it was 61.3%; in the assay on SF-539 CNS, 48.1%; in the assay on UACC-257 melanoma it was 94.3%. Also, the growth in the assay with M14 melanoma was 54.3%.
For `N#Cc1c(Oc2ccc([N+](=O)[O-])cc2)nc2sc3cc(Cl)ccc3n2c1=N`, the growth was 73.7% with NCI-H23 lung; 56.8% with NCI-H226 lung; 98.2% in the assay with NCI-H322M lung; 107% with HOP-62 NSCLC; 96.5% in the assay with NCI-H460 lung; 83.7% with HOP-92 NSCLC. The growth is 93.7% in the assay with NCI-H522 lung; 72.9% in the assay with A549/ATCC NSCLC; 64.3% in the assay with 786-0 renal; 105% in the assay on DU-145 prostate; 118% with K-562 leukemia; -10.6% (active) in the assay on MALME-3M melanoma. In addition, the growth was 97.3% with MDA-MB-231 breast; 32.6% with RXF 393 renal; 64.9% with SF-268 CNS; 76.4% in the assay on SF-295 CNS; 106% in the assay on SF-539 CNS; 57.6% in the assay on UACC-257 melanoma. The growth in the assay on M14 melanoma is 78%.
With `Cc1nc2ccc(C(=O)NCc3cc(C(=O)O)c(C)o3)cc2nc1C`, the growth in the assay with NCI-H23 lung was 101%; with NCI-H226 lung it was 100%; in the assay with NCI-H322M lung, 96.9%; in the assay on HOP-62 NSCLC it was 77%; in the assay on NCI-H460 lung, 100%; with HOP-92 NSCLC it was 90.8%. Also, the growth with NCI-H522 lung is 92.2%; in the assay on A549/ATCC NSCLC, 91.4%; with 786-0 renal, 94.4%; in the assay with DU-145 prostate, 105%; in the assay with K-562 leukemia it was 110%; in the assay on MALME-3M melanoma it was 93.4%. Also, the growth in the assay with MDA-MB-231 breast is 101%; with RXF 393 renal it was 97.4%; in the assay with SF-268 CNS it was 91.4%; in the assay on SF-295 CNS, 102%; in the assay with SF-539 CNS, 96.2%; in the assay with UACC-257 melanoma, 87.2%. Moreover, in the assay with M14 melanoma, the growth is 91.4%.
Turning to `NC(N)=N/N=C/CO`, the growth in the assay on NCI-H23 lung was 103%; in the assay on NCI-H226 lung, 99%; with NCI-H322M lung, 99.7%; in the assay on HOP-62 NSCLC it was 105%; in the assay on NCI-H460 lung, 104%; in the assay with HOP-92 NSCLC, 108%. The growth with NCI-H522 lung was 106%; in the assay on A549/ATCC NSCLC, 97.9%; in the assay with 786-0 renal, 99.9%; in the assay on DU-145 prostate, 101%; in the assay on K-562 leukemia, 99.2%; with MALME-3M melanoma it was 111%. Besides, the growth with MDA-MB-231 breast was 111%; with RXF 393 renal, 109%; in the assay on SF-268 CNS it was 105%; in the assay on SF-295 CNS, 103%; with SF-539 CNS it was 97.5%; with UACC-257 melanoma, 95.9%. In addition, the growth in the assay with M14 melanoma was 99%.
As to `O=C(/C=C/C12c3ccccc3C(c3ccccc31)C1C(=O)N(c3ccccc3)C(=O)C12)c1ccccc1` (configuration not stated), the growth in the assay on NCI-H23 lung is 5.23% (active); with NCI-H226 lung, -27.4% (active); in the assay with NCI-H322M lung, 12.9%; with HOP-62 NSCLC it was 28.7%; in the assay on NCI-H460 lung, -41.3% (active); in the assay on HOP-92 NSCLC, -6.42% (active). For the same compound, the growth in the assay with NCI-H522 lung is 16.7%; in the assay on A549/ATCC NSCLC it was 20.5%; in the assay with 786-0 renal, 3.15% (active); in the assay on DU-145 prostate, 5.98% (active); with K-562 leukemia, 14.5%; in the assay with MALME-3M melanoma, -38.1% (active). Further, the growth is -3.22% (active) in the assay with MDA-MB-231 breast; -72.8% (active) in the assay on RXF 393 renal; 35.9% in the assay on SF-268 CNS; -3.2% (active) in the assay on SF-295 CNS; -3.29% (active) with SF-539 CNS; 33.6% with UACC-257 melanoma. Also, the growth in the assay on M14 melanoma is 14.7%.
As to `Oc1ccccc1-c1nc2ccccn2c1NCCN1CCOCC1`, the growth was 100% with NCI-H23 lung; 101% in the assay on NCI-H226 lung; 91.7% in the assay on NCI-H322M lung; 76.8% in the assay on HOP-62 NSCLC; 99.2% in the assay with NCI-H460 lung; 85.2% with HOP-92 NSCLC. Also, the growth in the assay with NCI-H522 lung is 84%; in the assay on A549/ATCC NSCLC it was 91.9%; in the assay with 786-0 renal, 92.4%; in the assay on DU-145 prostate, 102%; in the assay on K-562 leukemia it was 83%; with MALME-3M melanoma, 96.2%. The growth with MDA-MB-231 breast is 92.7%; in the assay on RXF 393 renal, 109%; with SF-268 CNS, 96.1%; with SF-295 CNS, 98%; in the assay with SF-539 CNS, 97.2%; in the assay on UACC-257 melanoma, 96.2%. Moreover, in the assay on M14 melanoma, the growth was 96.5%.
